This is one part of a sample in which hits are shown more often than they occur.
Pf Dd2 inh = inhibitors of Plasmodium falciparum Dd2 growth | P. falciparum Dd2 growth, SYBR Green, 72 h | Potency, µM (titrated, usually from 28.9 µM), most hits filed as inhibitors | 120,000 compounds, 4.3% hits | AID 1347417; active = well fitted inhibition curve with a large enough effect; also: nearly all actives have a fitted effect of over 65% in size
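Infected erythrocytes (Dd2, 0.3% parasitemia, 2.5% hematocrit final) are added to compound in RPMI-1640/Albumax II medium, grown 72 h at 37C in low oxygen, then lysed with saponin/Triton-X containing SYBR Green and read by fluorescence.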
Of the large screens only hits and unclear results are named; the others gave an inactive call.

Cc1cc2nc(-c3cc(NC(=O)c4cc5ccccc5o4)ccc3Cl)oc2cc1C	none
CCOC(=O)c1ccc(NC(=O)c2cn(-c3ccccc3)nc2-c2ccc(C)cc2)cc1	none
COc1ccc(-c2ccc3ncc(Nc4ccc(C(N)=O)cc4)n3n2)cn1	none
CC(=O)N1CCc2sc(C(=O)NCc3cccc(Cl)c3)cc2C1	none
O=C1NC(=NC2CCCC2)C2(CCCN([S+](=O)([O-])c3cccc(C(F)(F)F)c3)C2)N1c1cccnc1 (centres undefined)	none
COCc1noc([C@@H]2CC(F)(F)CN2C(=O)c2c(C)noc2C)n1	none
CCc1c(C)c2ccc(O)c(CN3CCN(c4ccccc4)CC3)c2oc1=O	Pf Dd2 inh 1.3µM
COCCN1C(=O)c2ccccc2C(C(=O)Nc2ccc3[nH]ccc3c2)C12CCCC2 (centres undefined)	Pf Dd2 inh 11.2µM
CC(C(=O)NCCc1ccccn1)C1CCOCC1 (centres undefined)	none
CCOC(=O)c1cc(-c2ccccc2)n(CC(=O)Nc2cc(Cl)c(OC)cc2OC)c1C	none
CCOC(=O)c1c(NC(=O)COc2ccc(OC)cc2)sc(C(=O)N(CC)CC)c1C	Pf Dd2 inh 11.2µM
O=C1CCCN1CC(=O)N1CCC[C@H](n2c(=O)n(CC3CC3)c3cccnc32)C1	none
Cc1ccc(CSC2=Nc3ccccc3C3=NC(CCC(=O)NCc4cccs4)C(=O)N23)cc1 (centres undefined)	none
O=C(Cn1ccn2nc3c(c2c1=O)CCCC3)NCCCc1ccccc1	none
Cc1nc(CC2CCN(C(=O)c3cccn3C)CC2)n[nH]1	none
CCOC(=O)N1CCc2c(sc3c2c(=O)n(CCc2ccccc2)c(=O)n3CC(=O)Nc2cccc(C)c2)C1	none
Cc1ccc(NC(=O)Nc2nnc(N(CC(C)C)CC(C)C)s2)cc1Cl	none
COCCNc1ncccc1-c1noc([C@@H]2CCCN2C2CCN(C)CC2)n1	none
CCOc1ccc(NC(=O)N2CCc3cc(OC)c(OC)cc3C2CNC(C)=O)cc1 (centres undefined)	none
CCOC(=O)C1=C(C)N=C2SC=C(CC(=O)Nc3ccc(C)c(C)c3)N2C1c1cccc(OC)c1 (centres undefined)	Pf Dd2 inh 8.91µM
COc1cccc(C(=O)NC[C@@H]2CC[C@H]3C[C@@H]2C3(C)C)c1	Pf Dd2 inh 11µM
Cc1ccc(-n2c(/C=C/c3cc(Br)cs3)nc3ccccc3c2=O)cc1C	none
COCCOC1CCOC2(CCN(C(=O)c3n[nH]c4ccccc34)CC2)C1 (centres undefined)	none
Cc1ccc(-c2ncc(C(=O)NCCC3=CCCCC3)c(-c3ccncc3)n2)cc1	none
CCNC(=O)c1cccnc1OC1CCN(C(=O)c2cc(F)ccc2F)C1 (centres undefined)	none
Cc1cccc(OCC(=O)Nc2c(C(=O)Nc3ccc(F)cc3)oc3ccccc23)c1	none
Cc1ccccc1Cn1c2ccccc2c2cnn(CC(=O)N3CCC(C)CC3)c(=O)c21	none
CCCC(=O)N1Cc2ccccc2CC2(CCN(Cc3ccncc3)C2)C1 (centres undefined)	Pf Dd2 inh 11µM
CCOCCCNC(=O)NCC12CCCC=C1NC(=O)CC2 (centres undefined)	none
C=CCNC(=O)N[C@H]1CO[C@H]2[C@@H]1OC[C@@H]2Nc1nccc(-c2ccccc2OC)n1	none
COCC1CN(C)CC12CCN(C(=O)c1cnco1)CC2 (centres undefined)	none
COCC1CN(C(C)=O)CC12CCN(Cc1ccccc1C(F)(F)F)CC2 (centres undefined)	none
CN(C)[C@@H]1CN(C(=O)C2CCC2)CC[C@]1(O)c1ccccc1	none
O=C(NCCC1=CCCCC1)c1cc2c(s1)CN(C1CCCC1)C2	none
CSCC(=O)N1CCC(C2CCN(S(C)(=O)=O)CC2)C1 (centres undefined)	none
Cc1ccc(-c2noc([C@@H]3C[C@H](NC(=O)Nc4ccc(Cl)cc4)CN3C)n2)cc1	none
CCc1c(C)sc2c1CCN(Cc1cccc(OC)c1)C2c1ccccc1 (centres undefined)	Pf Dd2 inh 7.94µM
CC1(c2ccccc2)CCCN(C(=O)c2ccnc(-n3cnnc3)c2)C1 (centres undefined)	none
COc1cccc(CN2CC[C@H]3COC(=O)N3c3cc(C)ccc3C2)c1	none
CNc1cc(C)nc(N2C[C@H]3CN(C(=O)N(C)C)C[C@@]3(C(=O)O)C2)n1	none
COc1cccc(F)c1-c1ccc(COc2ccc3c(cnn3CCC(=O)O)c2)cc1	none
COC[C@@H]1CN(S(=O)(=O)c2ccc(F)cc2)C[C@H]1c1nc(C)no1	none
Cc1ccc(-n2nc3c(N4CCC(C(=O)N5CCC(C)CC5)CC4)nnc(C)c3c2C)cc1	none
CN(C(=O)NC1CCCC1)C1CCc2ccccc2C1 (centres undefined)	none
N#Cc1cccc(CN2CC(CNC(=O)C3CCOCC3)C3(C2)CN(c2ccccc2)C3)c1 (centres undefined)	none
CN1CC2(CCN(Cc3ccccn3)CC2)CC1C(=O)N1CCOCC1 (centres undefined)	none
O=C(COc1ccccc1)N1CCC2(CC1)CC(N(Cc1ccccc1)C1CC1)CCO2 (centres undefined)	Pf Dd2 inh 3.16µM
COCCN1CCNc2nc(CNc3ccon3)n(Cc3ccccc3)c2C1=O	Pf Dd2 inh 11µM
CC(C)NC(=O)N(C1CC1)C1CCOC2(CCN(C(=O)c3n[nH]c4ccccc34)CC2)C1 (centres undefined)	none
C=CCNC(=O)[C@@H]1Cc2cn(Cc3cc(C)on3)c3cccc(c23)[C@H](CC(C)C)N1	none
CN1CCN(c2ccc3ncc(Nc4ccccc4F)n3n2)CC1	none
COc1ccc(NC(=O)c2ccco2)cc1NC(=O)c1c(OC)cccc1OC	none
CC1CCC(NC(=O)CN2C(=O)NC3(CCOCC3)C2=O)CC1 (centres undefined)	none
O=C(COc1ccc(-c2nnc3n2CCCC3)cc1)NCc1ccc2c(c1)OCO2	Pf Dd2 inh 10µM
c1csc(CN2CCC(Oc3ccccc3-c3nc(-c4cnccn4)no3)C2)c1 (centres undefined)	Pf Dd2 inh 5.62µM
COCCOc1ccc(-c2ccnc(OC)c2C#N)cc1	none
COc1ccc(CN2C(=O)COC[C@H]2C(=O)NCC2CC2)c(OC)c1	none
Cc1ccc(C(=O)N2CCC(Cc3nc(-c4ccccc4)no3)CC2)c(C)c1	none
COCCNC(=O)C[C@@H]1C[C@H]2O[C@H](CNCc3ccccc3C)[C@@H](O)[C@H]2O1	none
O=C(COc1ccc(-c2nnc3n2CCCC3)cc1)N1CCN(c2ccc(F)cc2)CC1	Pf Dd2 inh 3.2µM
Cc1nn(CCC#N)c(C)c1[C@@H]1C=C[C@@H](NC(=O)NC(C)C)C1	none
Cn1cccc1CN1CCC2(CC1)C(=NC1CCCCC1)NC(=O)N2c1cccnc1	none
Cc1cccc(NC(=O)C2CCN(C(=O)c3ncn4c3COC(c3ccccc3)C4)CC2)c1 (centres undefined)	none
COc1cccc(C(=O)N2CCc3nc(C)nc(-c4ccc(Cl)cc4)c3CC2)c1	none
COc1ccc(-c2cnc3[nH]cc(CC(=O)Nc4ccc(C(F)(F)F)cc4)c3c2)cc1	none
CC(C)CCNC(=O)c1cc(-c2ccc(Br)s2)nc2ccccc12	none
CN1CCCN(C[C@@H]2CN(S(C)(=O)=O)C[C@@H]2CO)CC1	none
CCOc1ccccc1C(=O)N1[C@@H]2CC[C@H]1CC(NC(=O)c1ccc(F)cc1)C2 (some centres undefined)	none

Assay outcomes from PubChem.
